{"source": "PubChem BioAssay (EPA / NIEHS)", "key": {"[1]": {"target": "Peroxisome proliferator-activated receptor gamma (Homo sapiens) (UniProt P37231)", "sequence (P37231 whole entry, looked up, the tested form may be a part)": "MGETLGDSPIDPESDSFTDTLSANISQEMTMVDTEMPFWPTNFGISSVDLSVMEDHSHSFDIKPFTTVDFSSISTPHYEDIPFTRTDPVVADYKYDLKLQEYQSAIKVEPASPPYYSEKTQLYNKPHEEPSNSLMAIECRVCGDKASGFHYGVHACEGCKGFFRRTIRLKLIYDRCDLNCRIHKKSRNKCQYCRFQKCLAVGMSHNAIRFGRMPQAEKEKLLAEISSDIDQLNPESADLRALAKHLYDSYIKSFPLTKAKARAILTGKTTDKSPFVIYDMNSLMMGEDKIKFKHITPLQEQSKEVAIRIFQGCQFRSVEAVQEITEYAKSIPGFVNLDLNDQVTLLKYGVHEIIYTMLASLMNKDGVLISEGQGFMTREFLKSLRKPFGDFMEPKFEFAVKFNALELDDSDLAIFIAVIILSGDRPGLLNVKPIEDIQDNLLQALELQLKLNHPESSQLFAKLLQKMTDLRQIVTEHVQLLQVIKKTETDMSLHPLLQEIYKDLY", "assay": "OT_PPARg_PPARgSRC1_1440: Odyssey Thera (OT) 24-hour Protein-Complementation Assay for Peroxisome Proliferator-activated Receptor Gamma/ SRC-1 Co-activator (AID 2283388)", "summary_of_the_method": "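HEK293T transiently transfected with PPARg/SRC-1 split-Venus YFP fusions 48 h before dosing, then treated 24 h at 37C. Fixed cells imaged; nuclear/cytoplasmic 488 nm fluorescence ratio, gain of signal versus DMSO.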"}, "[2]": {"assay": "CEETOX_H295R_11DCORT: CeeTox H295R High-throughput Steroidogenesis Assay for 11-Deoxycortisol (11DCORT) (AID 2283432; active = hit-call score of the fitted dose curve at least 0.9, where 1 is the maximum; inactive = score below 0.9)", "settings": "actives raise or lower the signal", "summary_of_the_method": "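H295R cells; 10 uM forskolin prestim 48 h; compound in 0.1% DMSO 48 h; media extracted with MTBE; 11-deoxycortisol by LC-MS/MS, 7-point standard curve; gain/loss vs DMSO baseline; viability by MTT in same wells.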"}, "[3]": {"assay": "CEETOX_H295R_OHPREG: CeeTox H295R High-throughput Steroidogenesis Assay for OH-Pregnenolone (OHPREG) (AID 2283434; active = hit-call score of the fitted dose curve at least 0.9, where 1 is the maximum; inactive = score below 0.9)", "settings": "actives raise or lower the signal", "summary_of_the_method": "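Hormone levels in spent medium were measured by tandem mass spectrometry following liquid-liquid extraction. Cells (H295R) had been forskolin-stimulated (10 uM, 48 h) before a 48 h chemical exposure at 0.1% DMSO, with activity fitted in both directions against DMSO.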"}, "[4]": {"assay": "CEETOX_H295R_ANDR: CeeTox H295R High-throughput Steroidogenesis Assay for Androstenedione (ANDR) (AID 2283436; active = hit-call score of the fitted dose curve at least 0.9, where 1 is the maximum; inactive = score below 0.9)", "settings": "actives raise or lower the signal", "summary_of_the_method": "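Read-out is androstenedione secreted into medium, measured by tandem mass spectrometry after liquid-liquid extraction. Cells were H295R, dosed for 48 h per modified OECD 456; activity fitted in both directions relative to DMSO.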"}, "[5]": {"assay": "CEETOX_H295R_CORTIC: CeeTox H295R High-throughput Steroidogenesis Assay for Corticosterone (CORTIC) (AID 2283437; active = hit-call score of the fitted dose curve at least 0.9, where 1 is the maximum; inactive = score below 0.9)", "settings": "actives raise or lower the signal", "summary_of_the_method": "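Corticosterone secreted into medium is measured by reverse-phase HPLC with tandem MS following liquid-liquid extraction. Cells are forskolin-stimulated (10 uM, 48 h) before 48 h test exposure; activity fitted in both directions against DMSO.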"}, "[6]": {"assay": "CEETOX_H295R_CORTISOL: CeeTox H295R High-throughput Steroidogenesis Assay for Cortisol (AID 2283438; active = hit-call score of the fitted dose curve at least 0.9, where 1 is the maximum; inactive = score below 0.9)", "settings": "actives raise or lower the signal", "summary_of_the_method": "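H295R human adrenal cells were prestimulated 48 h with 10 uM forskolin, then exposed 48 h to test chemical (0.1% DMSO final). Medium cortisol was quantified by HPLC-MS/MS after MTBE extraction; bidirectional fitting relative to DMSO baseline.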"}, "[7]": {"assay": "CEETOX_H295R_DOC: CeeTox H295R High-throughput Steroidogenesis Assay for DOC (AID 2283439; active = hit-call score of the fitted dose curve at least 0.9, where 1 is the maximum; inactive = score below 0.9)", "settings": "actives raise or lower the signal", "summary_of_the_method": "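H295R adrenal cells prestimulated 48 h with 10 uM forskolin, then exposed 48 h to test chemical (0.1% DMSO final). Medium 11-deoxycorticosterone extracted with MTBE, quantified by HPLC-MS/MS; bidirectional fit versus DMSO baseline; MTT viability in same wells.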"}, "[8]": {"assay": "CEETOX_H295R_PROG: CeeTox H295R High-throughput Steroidogenesis Assay for Progesterone (PROG) (AID 2283442; active = hit-call score of the fitted dose curve at least 0.9, where 1 is the maximum; inactive = score below 0.9)", "settings": "actives raise or lower the signal", "summary_of_the_method": "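H295R adrenal cells prestimulated 48 h with 10 uM forskolin, then exposed 48 h to test chemical in 0.1% DMSO. Progesterone in medium quantified by HPLC-MS/MS after MTBE extraction; viability checked by MTT in same wells.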"}, "[9]": {"assay": "CEETOX_H295R_ESTRADIOL: CeeTox H295R High-throughput Steroidogenesis Assay for Estradiol (AID 2283440; active = hit-call score of the fitted dose curve at least 0.9, where 1 is the maximum; inactive = score below 0.9)", "settings": "actives raise or lower the signal", "summary_of_the_method": "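H295R cells pre-stimulated 48 h with 10 uM forskolin, then exposed 48 h to chemical in 0.1% DMSO. Medium estradiol quantified by MTBE extraction, dansyl derivatisation and HPLC-MS/MS; bidirectional fit versus DMSO; MTT viability required >/=70%.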"}, "[10]": {"assay": "CEETOX_H295R_ESTRONE: CeeTox H295R High-throughput Steroidogenesis Assay for Estrone (AID 2283441; active = hit-call score of the fitted dose curve at least 0.9, where 1 is the maximum; inactive = score below 0.9)", "settings": "actives raise or lower the signal", "summary_of_the_method": "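H295R cells; 48 h forskolin (10 uM) prestimulation; 48 h compound exposure, 0.1% DMSO final. Medium estrone: MTBE extraction, dansyl derivatization, HPLC-MS/MS. Bidirectional fit vs DMSO.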"}}, "note": "Active and inactive are the calls of the source. Rule for the calls, unless noted: active = hit-call score of the fitted dose curve at least 0.9, where 1 is the maximum; inconclusive = response in the unintended direction; inactive = score below 0.9.", "data": [{"compound": "Nc1cccc(N)c1", "values": [{"measurement": "outcome", "setting": "[1]", "result": "inactive"}]}, {"compound": "CCCCC(CC)COC(=O)c1ccc(C(=O)OCC(CC)CCCC)cc1", "note": "(stereo unspecified)", "values": [{"measurement": "outcome", "setting": "[1]", "result": "inactive"}]}, {"compound": "O=C(CCCCCCCCc1cccnc1)N1CCC(C=C(c2ccccc2)c2ccccc2)CC1", "values": [{"measurement": "outcome", "setting": "[1]", "result": "inactive"}]}, {"compound": "O=C(O)CC(O)C(=O)O", "note": "(stereo unspecified)", "values": [{"measurement": "outcome", "setting": "[1]", "result": "inactive"}]}, {"compound": "O=C(NS(=O)(=O)/C=C/c1ccccc1)c1ccc(F)cc1Cl", "values": [{"measurement": "AC50", "setting": "[1]", "result": "50 µM (active)"}]}, {"compound": "CCOCCOCCOCCO", "values": [{"measurement": "outcome", "setting": "[1]", "result": "inactive"}]}, {"compound": "CCN(C(=O)c1cc(C)cc(OC[C@H](C)Nc2ccncc2)c1)C(C)C", "values": [{"measurement": "outcome", "setting": "[1]", "result": "inactive"}]}, {"compound": "CNCc1ccc(NC(=O)c2c[nH]c3c2C(=O)CCC3)cc1", "values": [{"measurement": "outcome", "setting": "[1]", "result": "inactive"}]}, {"compound": "CC(C)=CCC/C(C)=C/CO", "values": [{"measurement": "outcome", "setting": "[1]", "result": "inactive"}]}, {"compound": "CC(=O)c1ccc2c(c1)[C@H](NC(=O)c1ccc(F)cc1)[C@@H](O)C(C)(C)O2", "values": [{"measurement": "outcome", "setting": "[1]", "result": "inactive"}]}, {"compound": "Nc1nc2ncc(CNc3ccc(C(=O)N[C@@H](CCC(=O)O)C(=O)O)cc3)nc2c(=O)[nH]1", "values": [{"measurement": "outcome", "setting": "[1]", "result": "inactive"}]}, {"compound": "Cn1c(=O)c2c(ncn2C)n(C)c1=O", "values": [{"measurement": "outcome", "setting": "[1]", "result": "inactive"}]}, {"compound": "Oc1ccc2c(c1)-c1ccccc1C2", "values": [{"measurement": "outcome", "setting": "[1]", "result": "inactive"}, {"measurement": "AC50", "setting": "[2]", "result": "40 µM (active)"}, {"measurement": "AC50", "setting": "[3]", "result": "33.7 µM (active)"}, {"measurement": "AC50", "setting": "[4]", "result": "42.3 µM (active)"}, {"measurement": "AC50", "setting": "[5]", "result": "11.5 µM (active)"}, {"measurement": "AC50", "setting": "[6]", "result": "81.5 µM (active)"}, {"measurement": "AC50", "setting": "[7]", "result": "30.3 µM (active)"}, {"measurement": "AC50", "setting": "[8]", "result": "30.8 µM (active)"}]}, {"compound": "O=C(O)CCN(C1(C(=O)NO)CCCC1)S(=O)(=O)c1ccc(Oc2ccc(F)cc2)cc1", "values": [{"measurement": "outcome", "setting": "[1]", "result": "inactive"}]}, {"compound": "CCCCC(CC)COC(=O)CCCCCCCCC(=O)OCC(CC)CCCC", "note": "(stereo unspecified)", "values": [{"measurement": "outcome", "setting": "[1]", "result": "inactive"}]}, {"compound": "C1N2CN3CN1CN(C2)C3", "values": [{"measurement": "outcome", "setting": "[1]", "result": "inactive"}]}, {"compound": "O=C(O)c1cccc(Oc2ccccc2)c1", "values": [{"measurement": "outcome", "setting": "[1]", "result": "inactive"}]}, {"compound": "O=C1OC(=O)C2C3C=CC(C3)C12", "note": "(stereo unspecified)", "values": [{"measurement": "outcome", "setting": "[1]", "result": "inactive"}]}, {"compound": "Clc1nc(Cl)c(Cl)c(Cl)c1Cl", "values": [{"measurement": "outcome", "setting": "[1]", "result": "inactive"}]}, {"compound": "CC(C)=CCCC(C)CCO", "note": "(stereo unspecified)", "values": [{"measurement": "outcome", "setting": "[1]", "result": "inactive"}]}, {"compound": "CC1(C)C(=O)N(Br)C(=O)N1Br", "values": [{"measurement": "outcome", "setting": "[1]", "result": "inactive"}]}, {"compound": "O=c1n(CC2CO2)c(=O)n(CC2CO2)c(=O)n1CC1CO1", "note": "(stereo unspecified)", "values": [{"measurement": "outcome", "setting": "[1]", "result": "inactive"}]}, {"compound": "Cc1ccc(N)cc1O", "values": [{"measurement": "outcome", "setting": "[1]", "result": "inactive"}, {"measurement": "outcome", "setting": "[2]", "result": "inactive"}, {"measurement": "outcome", "setting": "[3]", "result": "inactive"}, {"measurement": "outcome", "setting": "[4]", "result": "inactive"}, {"measurement": "outcome", "setting": "[5]", "result": "inactive"}, {"measurement": "outcome", "setting": "[6]", "result": "inactive"}, {"measurement": "outcome", "setting": "[7]", "result": "inactive"}, {"measurement": "AC50", "setting": "[9]", "result": "40.9 µM (active)"}, {"measurement": "outcome", "setting": "[10]", "result": "inactive"}, {"measurement": "AC50", "setting": "[8]", "result": "50 µM (active)"}]}, {"compound": "CCOCCO", "values": [{"measurement": "outcome", "setting": "[1]", "result": "inactive"}]}, {"compound": "CC(C)CCCCCCCOC(=O)CCCCC(=O)OCCCCCCCC(C)C", "values": [{"measurement": "outcome", "setting": "[1]", "result": "inactive"}]}, {"compound": "O=C(O)c1cc(N=Nc2ccc(S(=O)(=O)Nc3ccccn3)cc2)ccc1O", "values": [{"measurement": "outcome", "setting": "[1]", "result": "inactive"}]}, {"compound": "CC(C)CCO", "values": [{"measurement": "outcome", "setting": "[1]", "result": "inactive"}]}, {"compound": "CC(C)c1cccc(C(C)C)c1N1C(=O)c2ccc(O)cc2C1=O", "values": [{"measurement": "outcome", "setting": "[1]", "result": "inactive"}, {"measurement": "AC50", "setting": "[3]", "result": "32.5 µM (active)"}, {"measurement": "outcome", "setting": "[5]", "result": "inactive"}, {"measurement": "AC50", "setting": "[6]", "result": "27.1 µM (active)"}, {"measurement": "AC50", "setting": "[7]", "result": "16.7 µM (active)"}, {"measurement": "AC50", "setting": "[8]", "result": "86.5 µM (active)"}]}, {"compound": "Nc1ccc(Nc2ccccc2)cc1", "values": [{"measurement": "outcome", "setting": "[1]", "result": "inactive"}, {"measurement": "outcome", "setting": "[2]", "result": "inactive"}, {"measurement": "AC50", "setting": "[3]", "result": "83.7 µM (active)"}, {"measurement": "outcome", "setting": "[5]", "result": "inactive"}, {"measurement": "AC50", "setting": "[6]", "result": "65.8 µM (active)"}, {"measurement": "AC50", "setting": "[7]", "result": "4.03 µM (active)"}, {"measurement": "outcome", "setting": "[8]", "result": "inactive"}]}, {"compound": "CCCCCCCCCCCCCCCO", "values": [{"measurement": "outcome", "setting": "[1]", "result": "inactive"}, {"measurement": "outcome", "setting": "[3]", "result": "inactive"}, {"measurement": "AC50", "setting": "[8]", "result": "14.8 µM (active)"}]}, {"compound": "CC1=CC(=O)CC(C)(C)C1", "values": [{"measurement": "outcome", "setting": "[1]", "result": "inactive"}, {"measurement": "outcome", "setting": "[2]", "result": "inactive"}, {"measurement": "outcome", "setting": "[3]", "result": "inactive"}, {"measurement": "outcome", "setting": "[5]", "result": "inactive"}, {"measurement": "outcome", "setting": "[6]", "result": "inactive"}, {"measurement": "outcome", "setting": "[7]", "result": "inactive"}, {"measurement": "outcome", "setting": "[8]", "result": "inactive"}]}]}
